# Measurements taken from PubChem BioAssay (NCATS).
# Active and inactive are the calls of the source.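 How the source made its calls: active means compounds whose dose series gives a full or clear partial fitted curve of increased nuclear translocation; inconclusive means weak partial curve or effect only at the top dose; inactive means no dose-dependent translocation response.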
# Molecular target: Glucocorticoid receptor (Homo sapiens) (UniProt P04150)
# Experiment: GR-GFP Redistribution (AID 450)
# Conditions: U2OS GR-GFP nuclear translocation, laser cytometry, 2 h; series mostly up to 20.6 µM
# Potency means the concentration at half of the fitted maximal effect.
# Sequence of Glucocorticoid receptor (Homo sapiens) (P04150 whole entry, looked up): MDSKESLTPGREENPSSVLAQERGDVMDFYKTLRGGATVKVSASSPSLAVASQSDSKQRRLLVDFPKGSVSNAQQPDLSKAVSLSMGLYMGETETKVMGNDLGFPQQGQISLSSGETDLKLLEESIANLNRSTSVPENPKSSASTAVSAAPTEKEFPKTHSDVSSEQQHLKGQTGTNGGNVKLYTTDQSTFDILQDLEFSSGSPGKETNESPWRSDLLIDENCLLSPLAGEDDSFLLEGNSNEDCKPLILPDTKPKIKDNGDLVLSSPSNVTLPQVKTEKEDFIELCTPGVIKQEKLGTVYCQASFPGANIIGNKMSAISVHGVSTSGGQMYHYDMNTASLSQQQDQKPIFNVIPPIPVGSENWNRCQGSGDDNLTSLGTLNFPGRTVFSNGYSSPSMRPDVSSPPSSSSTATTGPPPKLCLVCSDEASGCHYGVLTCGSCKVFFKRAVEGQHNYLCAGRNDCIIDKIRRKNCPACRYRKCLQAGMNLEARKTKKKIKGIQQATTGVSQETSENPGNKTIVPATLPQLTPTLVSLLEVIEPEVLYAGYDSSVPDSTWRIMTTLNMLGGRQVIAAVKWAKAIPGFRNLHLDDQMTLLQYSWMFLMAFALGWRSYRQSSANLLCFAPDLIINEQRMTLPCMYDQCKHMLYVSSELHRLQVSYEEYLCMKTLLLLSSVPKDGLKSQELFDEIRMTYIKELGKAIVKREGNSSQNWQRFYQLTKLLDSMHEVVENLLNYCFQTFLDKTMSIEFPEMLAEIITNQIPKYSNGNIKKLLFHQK
row,SMILES,Potency
1,Cc1c(Cl)cccc1N1C(=O)C2ON(c3ccccc3)C(c3cccnc3)C2C1=O (stereo not given),> 20.6 µM (inactive)
2,CCCCc1nc(N2CCOCC2)c(C#N)c2c1COC(C)(C)C2,> 20.6 µM (inactive)
3,CC(Sc1ccc2ccccc2n1)C(=O)O (stereo not given),> 20.6 µM (inactive)
4,COc1ccc(-n2ncc3c(NCCCn4ccnc4)ncnc32)cc1,> 20.6 µM (inactive)
5,Cc1cc(C)n(-c2c(F)c(F)c(CN3CCCCC3)c(F)c2F)n1,> 20.6 µM (inactive)
6,O=C(COc1ccc(F)cc1)OCCN1CCOCC1,> 20.6 µM (inactive)
7,COc1ccc(/C(O)=C2/C(=O)C(=O)N(c3ncccn3)C2c2ccc(OC)c(OC)c2)cc1 (stereo not given),> 20.6 µM (inactive)
8,N#C/C(=C\c1c(N2CCC(C(N)=O)CC2)nc2ccccn2c1=O)S(=O)(=O)c1ccccc1,> 20.6 µM (inactive)
9,COc1cccc(N2CCN(c3ncnc4c3[nH]c3ccc(F)cc34)CC2C)c1 (stereo not given),> 20.6 µM (inactive)
10,O=C(NCCc1ccccc1)/C(=N\O)c1ccccc1,> 20.6 µM (inactive)
11,O=C(O)c1ccc(C2CCCCC2)cn1,> 20.6 µM (inactive)
12,Cc1nc2n[nH]c(N)c2c2c1COC(C)(C)C2,> 20.6 µM (inactive)
13,c1ccc(Cc2nnc3n2CCCCC3)cc1,> 20.6 µM (inactive)
14,Cn1c(=O)n(CCc2ccccc2)c(=O)c2c1ncn2Cc1ccccc1,> 20.6 µM (inactive)
15,COC(=O)CC1=NC(=O)CS1,> 20.6 µM (inactive)
16,COc1ccc(OCC(=O)N2CCN(C(=O)c3cccc4ccccc34)CC2)cc1,> 20.6 µM (inactive)
17,O=C1CC(c2ccco2)CC(O)=C1C=NCCN1CCN(C2CC(=O)N(c3ccccc3)C2=O)CC1 (stereo not given),> 20.6 µM (inactive)
18,C/C=C/c1ccccc1OCc1ccc(C(=O)O)o1,> 20.6 µM (inactive)
19,CC(C)CN1C(=O)NC(NC(=O)c2cccnc2)(C(F)(F)F)C1=O (stereo not given),> 20.6 µM (inactive)
20,COc1ccc(OC)c(C2/C(=C(/O)c3ccc(C)cc3)C(=O)C(=O)N2Cc2ccco2)c1 (stereo not given),> 20.6 µM (inactive)
21,CCOC(=O)c1[nH]c2cc3c(cc2c1NC(=O)CN1CCC2(CC1)OCCO2)OCO3,> 20.6 µM (inactive)
22,COc1cccc(Cn2c(NCc3ccccn3)nc3c2c(=O)n(C)c(=O)n3C)c1,> 20.6 µM (inactive)
23,CC(C)Cc1nc2n[nH]c(N)c2c2c1CCC2,> 20.6 µM (inactive)
24,Cc1ccc(S(=O)(=O)NC(=O)NCc2ccc3c(c2)OCO3)cc1,> 20.6 µM (inactive)
25,CC1(C)Cc2c(C#N)c(N3CCOCC3)nc(Cc3ccccc3)c2CO1,> 20.6 µM (inactive)
